FMDV antiviral: foot and mouth disease virus antiviral activity | Potency, µM (doses to about 57.9 µM), inactives show at the top dose activity change, negative = inhibition, hits mostly inhibitors | 410,000 compounds, 1.2% hits | FMDV antiviral cell-based qHTS | AID 1159524; calls by dose curve; tested in HEK293T cells; also: read-out not given here; potency is read from the fitted curve at half-maximal effect; % is scaled to controls: 0 for no effect and ±100 for the full control effect; nearly all actives have a fitted effect of over 45% in size
HCMV inh: blocks human cytomegalovirus replication; HFF cells, HCMV-luciferase reporter, 72 h; active compounds read low; activity change, negative = inhibition, % at 57.5 µM; 410,000 compounds, 4.5% hits; in the data active = activity change below about -60%; inconclusive = no clear call, values can overlap the other calls; inactive = above about -39%; also: % is scaled to controls: 0 for no effect and ±100 for the full control effect
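Luciferase read-out from HCMV-luciferase-infected HFFs (MOI 1 PFU/cell) 72 h post infection at 37C; compounds added after 16 h cell attachment; activity normalized between buffer-only basal and Salinomycin (10uM) inhibitor controls.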
SARS PLpro yeast: inhibitors of SARS-CoV papain-like protease in yeast; S. cerevisiae expressing SARS-CoV PLpro, growth rescue; Potency, µM (series often up to 32.9 µM), without a hit: at the highest dose activity, positive = growth rescue, usual class: activators; 330,000 compounds, 0.19% hits; AID 485353; calls by dose curve; also: potency is read from the fitted curve at half-maximal effect; 0% is about no effect; nearly all actives have a fitted effect of over 55% in size
Lassa entry inh: blocks Lassa virus binding to or entry into cells; AID 540256; 300,000 compounds, 1.2% hits; Potency, µM (series often up to 37.9 µM), for inactives: at the top dose activity change, negative = inhibition, actives largely listed as inhibitors; Lassa virus pseudotype entry inhibition, cell reporter; calls by dose curve; tested in HEK293 cells; also: potency is read from the fitted curve at half-maximal effect; % is scaled to controls: 0 for no effect and ±100 for the full control effect; nearly all actives have a fitted effect of over 50% in size
Marburg entry inh: blocks Marburg virus binding to or entry into cells; AID 540276; 300,000 compounds, 1.8% hits; Marburg virus pseudotyped entry inhibition, cell reporter; Potency, µM (doses to about 37.8 µM), without a hit: at the highest dose activity change, negative = inhibition, hits mostly inhibitors; calls by dose curve; tested in HEK293 cells; also: potency is read from the fitted curve at half-maximal effect; % is scaled to controls: 0 for no effect and ±100 for the full control effect
HCV inh: HCV inhibition; AID 651820; Potency, µM (highest dose often 41.8 µM), inactives show at the highest dose activity change, negative = inhibition, actives largely listed as inhibitors; Huh7.5.1 HCVcc-Cre infection, luciferase reporter, 44 h; 340,000 compounds, 3.4% hits; active = well fitted inhibition curve with a large enough effect; inconclusive = small, poorly fitted or top-dose-only effect, or another doubt; inactive = no such curve, though single readings can be large or run the other way; also: potency is read from the fitted curve at half-maximal effect; % is scaled to controls: 0 for no effect and ±100 for the full control effect
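Antiviral activity was scored by luciferase reporter output from cells infected with HCVcc-Cre (~0.5 moi) in presence of compound, 44 h infection period, cells seeded 1,000/well 4 h prior.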
Starred values were filed as active, the others as inactive; ? = inconclusive; / = no result shown; + = active, no number; [ ] = remark or other dose. An excerpt weighted towards active compounds, which were near 8% of everything screened.

SMILES	FMDV antiviral	HCMV inh	SARS PLpro yeast	Lassa entry inh	Marburg entry inh	HCV inh
COc1ccc(OC)c(C(c2nnnn2CCc2ccccc2)N2CCN(c3ccccc3)CC2)c1 (stereo unspecified)	18%	-12	1%	10µM*	?	?
COc1ccc(C(C#N)(CCC#N)CCC#N)cc1OC	-1%	64	1%	1%	-4%	6%
Cc1cc(=O)n2c(C(=O)Nc3ccc(F)c(Cl)c3)c(C(=O)Nc3cccc(C)c3C)sc2n1	-16%	6	/	?	-2%[46.1 µM]	/
CCOC(=O)N1CCN(c2c(NC3CCN(Cc4ccccc4)CC3)c(=O)c2=O)CC1	-10%	-64*	-4%	/	/	-14%
CCCN(Cc1ccc(N(CC)CC)cc1)CC1CC1	/	-66*	-1%	-21%	?	10µM*
COc1cc2c(cc1OC)C(c1ccccc1)CC2=O (stereo unspecified)	-4%	12	-3%	/	/	-11%
CC(=O)c1cccc(NC(=O)C2Cc3c(-c4ccco4)ccnc3O2)c1 (stereo unspecified)	-10%	-62*	/	/	/	/
O=S(=O)(Nc1ccc(Cl)cc1NS(=O)(=O)c1ccccc1)c1ccccc1	-21%	-29	/	-2%[46.1 µM]	4%[46.1 µM]	0.5µM*
Cc1ccccc1CN1C(=O)c2ccccc2Sc2ccc(C(=O)N3CCOCC3)cc21	-13%	?	/	-14%[46.1 µM]	/	/
COc1ccc(C(=O)N2c3ccccc3C(C)(c3ccc(Cl)cc3)CC2(C)C)cc1 (stereo unspecified)	-7%	-93*	/	-21%[46.1 µM]	/	/
CN(N=O)c1ccc(O)c(O)c1	/	/	/	?	18µM*	/
COc1ccc(CCNC(=O)CCS(=O)(=O)c2ccc3c(c2)NC(=O)C(C)S3)cc1OC (stereo unspecified)	-15%	-31	-13%	/	/	1%
C1CCC(C2C3=C(NC4NCNN42)C2=C(CCCC2)CCC3)CC1 (stereo unspecified)	/	/	/	/	9%	/
O=C(O)c1ccccc1NC(c1ccccc1)c1ccc2cccnc2c1O (stereo unspecified)	?	-31	/	?	?	?
O=C(Nc1ccc(Cl)cc1)c1ccc2c(=O)n3c(nc2c1)CCCCC3	0%	-21	6%	/	/	?
CCCCOc1ccc(CNC(=O)CCCN2C(=O)CSc3c2c(C)nn3-c2ccccc2)cc1	-16%	-70*	/	?	/	/
COc1cccc2sc(N(C)c3ccccc3)nc12	-3%	38	8%	?	?	25µM*
CCn1cnnc1SCC(=O)NCC1COc2ccccc2O1 (stereo unspecified)	6%	-14	-5%	/	/	17%
CCOC(=O)N1CCC(NC(=O)c2cc(C(=O)Nc3cccc(C(F)(F)F)c3)ccc2CO)CC1	?	?	-2%	/	/	13µM*
O=C(Nc1ccc2[nH]ccc2c1)c1ccccc1	-48%	101	-2%	2.8µM*	6.3µM*	18%
CN(C)CCCN(C(=O)c1ccc(S(=O)(=O)N2CCc3ccccc32)cc1)c1nc2c(Cl)cccc2s1	-18%	-4	2%	?	?	-27%
CCC(=O)c1cc2c(cc1NC(=O)c1ccccc1F)OCCO2	-12%	-14	/	-21%[46.1 µM]	7%[46.1 µM]	/
Cc1c(-n2c(SCC(C)C)nc3ccccc3c2=O)c(=O)n(-c2ccccc2)n1C	0%	-64*	-1%	6%	-28%[46.1 µM]	-3%
O=C(N/N=C/c1c[nH]c2ccccc12)c1ccc(Br)cc1	11%	73	-8%	-23%[46.1 µM]	?	29%
Cc1cc(C)cc(Oc2ccc(N)cc2)c1	8%	32	6%	?	-13%	2µM*
SMILES	FMDV antiviral	HCMV inh	SARS PLpro yeast	Lassa entry inh	Marburg entry inh	HCV inh
Cc1ccc(C)n1-c1ccc(C(=O)NC2CCN(Cc3ccccc3)CC2)cc1	?	-62*	-3%	?	?	?
COC(=O)c1ccc(CC2(C)C(=O)Nc3ccc(-c4cccc(C(F)(F)F)c4)cc32)o1 (stereo unspecified)	-22%	?	/	/	/	/
COCCN(C(=O)Cn1nnc2ccccc21)C(C(=O)NC1CCCCC1)c1ccc(OC)cc1OC (stereo unspecified)	46%	-15	7%	7%	-30%	17%
CCN(CC)S(=O)(=O)c1ccc(/C=C/C(=O)Nc2ccc(Br)cc2F)cc1	5µM*	-73*	9%	1.6µM*	6.5µM*	2µM*
COc1ccc(C(=O)N2CCNC(=O)C2CC(=O)Nc2cc(Cl)ccc2OC)cc1 (stereo unspecified)	21%	20	-2%	?	-2%[46.1 µM]	6%
Cc1c(C(=O)Nc2cnn(C(C)(C)C(=O)NCc3ccco3)c2)oc2ccccc12	/	35	/	/	/	/
O=C(Nc1ccc(N2CCN(C(=O)c3ccco3)CC2)c(Cl)c1)c1c(F)c(F)c(F)c(F)c1F	28µM*	-33	-15%	?	?	?
CCOC(=O)C1CCN(C(=O)CCCCn2c(=O)[nH]c3ccccc3c2=O)CC1	-2%	-79*	1%	-29%	0%	-10%
CN(C)S(=O)(=O)c1cccc(NC(=S)N/N=C/c2cc(Br)ccc2O)c1	?	-98*	20%	?	10µM*	-22%
CCN1c2ccccc2N(C)C1(C)c1ccccc1 (stereo unspecified)	?	/	-23%	?	?	-27%
CC(C)c1ccc(NC(=O)CSc2nc(=O)n(Cc3cccnc3)c3c2CCC3)cc1	?	-107*	/	-1%[46.1 µM]	/	/
Cc1nc(N2CCCC2)c2ccsc2n1	-18%	-28	1%	4%	17%	14µM*
CC(/C=C/c1ccccc1)=N\NC(=O)c1ccc2c(c1)OCCO2	-15%	-17	10%	?	?	?
Cc1c(NC(=O)/C(C#N)=C/c2ccc(-c3ccc(Cl)cc3)o2)c(=O)n(-c2ccccc2)n1C	25µM*	?	-4%	?	?	?
Oc1ccccc1CNn1cnnc1	-8%	-100*	-4%	6%	5%	27%
Cc1cc(NC(=O)CCC(=O)NNC(=O)c2ccc(C(C)(C)C)cc2)no1	24%	-75*	3%	3%	?	-7%
Cc1ccc2c(c1C)-c1c(ccc(C)c1C)C(=O)C2=O	28µM*	-96*	/	?	?	11µM*
Cc1ncc2c(c1CNC(=O)/C=C/c1cccs1)CCN(C(=O)c1c(C)noc1C)C2	-5%	/	/	/	/	/
CC1(C)Cc2c(sc(NC(=O)c3ccc(C(=O)c4ccccc4)cc3)c2C(N)=O)C(C)(C)N1	-29%	-100*	-11%	?	?	?
CCOC(=O)N1CCC(NC(=O)c2cnc3n(c2=O)CCS3)CC1	-8%	-61*	1%	/	/	17%

Compound activity (PubChem BioAssay)
